# From PubChem BioAssay (NCATS)
# Records with an inconclusive call do not appear. A call without a number means that no potency is given here. Calls of active or inactive are those of the source. Unless noted, calls come from the whole dose curve; as a rule, active = well fitted curve in the direction sought with a large enough effect; inconclusive = small, poorly fitted or top-dose-only effect, or another doubt; inactive = no such curve, though single readings can be large; an effect the other way counts as inactive or inconclusive.
# Assays:
# [1] = target: Mitogen-activated protein kinase 10 (Mus musculus) (UniProt Q61831); assay: JNK3 AlphaScreen Assay (AID 530; active = well fitted curve in either direction with a large enough effect, not every such curve was filed as active;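 note: kinase came from lysate of stimulated human HepG2 cells; signal reports phosphorylation of biotinylated GST-cJun 1-79 at Ser73 with 10 µM ATP; series mostly up to about 57 µM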)
# How it was run: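 Room-temperature AlphaScreen kinase assay; pre-activated HepG2 lysate as JNK3 source, biotin-GST-cJun(1-79) substrate, 10 uM ATP, compound 15 min preincubation.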
# [2] = target: Cytochrome P450 3A4 (Homo sapiens) (UniProt P08684); assay: qHTS Assay for Inhibitors and Substrates of Cytochrome P450 3A4 (AID 884); note: nearly all actives have a fitted effect of over 50% in size; note: potency is the fitted concentration of half-maximal effect
# Cytochrome P450 3A4 (Homo sapiens), sequence (P08684 whole entry, looked up): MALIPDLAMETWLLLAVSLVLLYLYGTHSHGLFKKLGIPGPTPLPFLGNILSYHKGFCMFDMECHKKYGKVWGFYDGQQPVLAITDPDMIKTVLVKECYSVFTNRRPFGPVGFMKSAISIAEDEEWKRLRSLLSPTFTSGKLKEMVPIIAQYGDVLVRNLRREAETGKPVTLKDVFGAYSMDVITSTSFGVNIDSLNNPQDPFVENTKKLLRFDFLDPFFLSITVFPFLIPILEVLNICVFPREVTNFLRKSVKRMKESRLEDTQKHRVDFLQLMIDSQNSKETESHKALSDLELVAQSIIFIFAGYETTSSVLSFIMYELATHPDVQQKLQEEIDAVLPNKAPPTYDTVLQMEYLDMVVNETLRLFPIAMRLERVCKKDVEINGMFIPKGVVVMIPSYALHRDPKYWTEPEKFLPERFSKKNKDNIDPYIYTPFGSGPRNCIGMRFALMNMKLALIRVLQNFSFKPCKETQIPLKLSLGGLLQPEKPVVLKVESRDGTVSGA
# How it was run: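 20 nM human CYP3A4 with 25 uM Luciferin-PPXE (at KM) in 200 mM KPO4, preincubated 10 min with compound; NADPH regeneration started a 60 min RT reaction. Luciferin detected by luminescence, normalized to 57 uM ketoconazole as full inhibition.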
# [3] = target: Cytochrome P450 3A4 (Homo sapiens) (UniProt P08684); assay: qHTS Assay for Activators of Cytochrome P450 3A4 (AID 885); note: nearly all actives have a fitted effect of over 65% in size
# How it was run: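 20nM CYP3A4 + 25uM Luciferin-PPXE (=KM), 200mM KPO4; cpd 10 min RT; NADPH regen, 60 min RT; stop w/ detection buffer, 20 min; luminescence. Normalized to 57 uM ketoconazole.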
# [4] = target: Calcium and integrin-binding protein 1 (Homo sapiens) (UniProt Q99828); assay: Primary qHTS for Identification of Calcium Integrin Binding Protein 1 (CIB1) Competitor (AID 1508620);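 note: GST tagged CIB1 binding a fluorescein labelled alphaIIb integrin peptide tracer; top concentration of the series differs between compounds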
# Calcium and integrin-binding protein 1 (Homo sapiens), sequence (Q99828 whole entry, looked up): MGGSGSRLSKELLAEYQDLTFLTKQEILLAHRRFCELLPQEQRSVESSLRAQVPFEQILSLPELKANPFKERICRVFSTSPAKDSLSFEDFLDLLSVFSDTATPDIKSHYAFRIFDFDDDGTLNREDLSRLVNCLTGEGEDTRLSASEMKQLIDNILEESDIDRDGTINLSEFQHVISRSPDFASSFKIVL
# How it was run: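 CIB1-GST (1 uM final) and compound incubated 15 min at room temperature before adding FITC-alphaIIb peptide tracer (100 nM final). Competition for binding read by fluorescence polarization (ex 480, em 540) after another 15 min at room temperature.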
SMILES,outcome [1],Potency [2],Potency [3],Potency [4]
CCN(CC)CCn1c(-c2ccccc2)nc2c(NCc3ccccc3)nc(C)nc21,inactive,12.6 µM (active),inactive,inactive
CCN(CC)CCCn1c(-c2ccccc2)nc2c(NCCOC)nc(C)nc21,inactive,inactive,–,inactive
COCCN(CCOC)c1nc(C)nc2c1nc(-c1ccccc1)n2CCN1CCOCC1,inactive,1 µM (active),inactive,inactive
CCN(CC)CCn1c(-c2ccccc2)nc2c(N3CCOCC3)nc(C)nc21,inactive,inactive,–,inactive
CCCn1c(C)nc2c(NCC(C)(C)CN(C)C)nc(C)nc21,inactive,inactive,–,inactive
CCCn1c(-c2ccc(F)cc2)nc2c(NCCCN(C)C)nc(C)nc21,inactive,inactive,–,inactive
COCCNc1nc(C)nc2c1nc(-c1ccccc1)n2CCN(C)C,inactive,inactive,–,inactive
CCN(CC)CCCC(C)n1c(-c2ccccc2)nc2c(NCCO)nc(C)nc21 (stereo unspecified),inactive,inactive,–,inactive
CCCn1c(C)nc2c(NCCCN3CCCCC3C)nc(C)nc21 (stereo unspecified),inactive,–,–,inactive
CCCn1c(C)nc2c(N3CCC(N(C)C)C3)nc(C)nc21 (stereo unspecified),inactive,inactive,–,inactive
COCCNc1nc(C)nc2c1nc(-c1ccccc1)n2CC1CCN(C)CC1,inactive,inactive,–,inactive
CCCn1c(C)nc2c(NCCCCN3CCCC3)nc(C)nc21,inactive,inactive,–,inactive
CCCn1c(C)nc2c(NCCN(C(C)C)C(C)C)nc(C)nc21,inactive,inactive,–,inactive
Cc1nc(N2CCOCC2)c2nc(-c3ccccc3)n(CCN(C)C)c2n1,inactive,inactive,–,inactive
CCCn1c(C)nc2c(NC3CCN(Cc4ccccc4)CC3)nc(C)nc21,inactive,inactive,–,inactive
